# Legend:
# POU1 (OCT1 POU domain) = POU1 (OCT1 POU domain) (human, UniProt P14859 260-458); assay: EMSA-SELEX-seq; no BOB1; 20 mM Tris-HCl pH 7.6, 140 mM NaCl, 10% glycerol, 0.5 mM EDTA, 0.05% Triton X-100, 0.1 mg/mL BSA, 0.1 mg/mL poly(dI-dC), 5 mM DTT, room temperature, 20 min; high values mean tight binding; settings: protein: recombinant; dsDNA, one strand shown
# In short: (§1)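 Tagged POU-domain proteins were expressed in E. coli BL21, purified under denaturing conditions and renatured. Then 30 ng was mixed with 300 ng of a PCR-amplified double-stranded random 35-nt library, with or without 28 ng coactivator protein, in 20 μL Tris–HCl pH 7.6 binding buffer for 20 min at RT. Complex bands were cut from native 6% PAGE, eluted and PCR-amplified over four rounds, then Illumina-sequenced. Binding preference is the percentage of sequenced 8-mers matching a motif pattern.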
# POU2 (OCT2 POU domain) = target: T1, POU2 (OCT2 POU domain) (human, UniProt P09086 175-386); assay: as above; settings: protein: recombinant; dsDNA, one strand shown
# T1 sequence: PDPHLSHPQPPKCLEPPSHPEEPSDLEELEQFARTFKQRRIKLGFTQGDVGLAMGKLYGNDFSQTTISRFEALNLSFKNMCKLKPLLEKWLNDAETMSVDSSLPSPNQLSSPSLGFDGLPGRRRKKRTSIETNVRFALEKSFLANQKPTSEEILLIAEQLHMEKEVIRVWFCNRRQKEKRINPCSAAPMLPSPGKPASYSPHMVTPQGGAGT
# In short: as §1
# [1] = target: POU1 (OCT1 POU domain);BOB1 (OBF1, OCA-B) (human;human, UniProt P14859;Q16633 260-458;1-256, |); assay: EMSA-SELEX-seq; with BOB1 (ternary complex band); 20 mM Tris-HCl pH 7.6, 140 mM NaCl, 10% glycerol, 0.5 mM EDTA, 0.05% Triton X-100, 0.1 mg/mL BSA, 0.1 mg/mL poly(dI-dC), 5 mM DTT, room temperature, 20 min; high values mean tight binding; settings: protein: recombinant;recombinant; copies: 1;1; dsDNA, one strand shown
# In short: as §1
# [2] = target: T2, POU2 (OCT2 POU domain);BOB1 (OBF1, OCA-B) (human;human, UniProt P09086;Q16633 175-386;1-256, |); assay: as above; settings: protein: recombinant;recombinant; copies: 1;1; dsDNA, one strand shown
# T2 sequence 1: T1 sequence
# T2 sequence 2: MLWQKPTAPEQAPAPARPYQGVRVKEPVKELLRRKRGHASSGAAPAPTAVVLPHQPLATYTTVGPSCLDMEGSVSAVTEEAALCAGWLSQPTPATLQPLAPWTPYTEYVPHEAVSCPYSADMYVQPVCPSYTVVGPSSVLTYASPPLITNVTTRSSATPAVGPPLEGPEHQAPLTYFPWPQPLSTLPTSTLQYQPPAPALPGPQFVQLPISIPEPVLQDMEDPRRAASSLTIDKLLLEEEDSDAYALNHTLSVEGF
# In short: as §1
# POU1 (OCT1 POU domain), sequence (P14859 260-458): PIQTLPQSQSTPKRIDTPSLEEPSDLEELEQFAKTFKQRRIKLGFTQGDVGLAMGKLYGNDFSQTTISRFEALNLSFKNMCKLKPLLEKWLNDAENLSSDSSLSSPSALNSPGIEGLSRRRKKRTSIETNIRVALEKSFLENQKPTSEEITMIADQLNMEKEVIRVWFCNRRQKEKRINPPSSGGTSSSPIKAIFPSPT
Sequence,binding signal (POU1 (OCT1 POU domain)),binding signal (POU2 (OCT2 POU domain)),binding signal [1],binding signal [2]
AGAGGAAA,0.069 % of ANNNNAAN 8-mers,0.0667 % of ANNNNAAN 8-mers,0.0687 % of ANNNNAAN 8-mers,0.0619 % of ANNNNAAN 8-mers
AAGAGAAA,0.0511 % of ANNNNAAN 8-mers,0.0621 % of ANNNNAAN 8-mers,0.0531 % of ANNNNAAN 8-mers,0.038 % of ANNNNAAN 8-mers
ATGCCAAT,0.0648 % of ANNNNAAN 8-mers,0.0857 % of ANNNNAAN 8-mers,0.0609 % of ANNNNAAN 8-mers,0.0627 % of ANNNNAAN 8-mers
AGAGAAAC,0.0221 % of ANNNNAAN 8-mers,0.0247 % of ANNNNAAN 8-mers,0.0332 % of ANNNNAAN 8-mers,0.0231 % of ANNNNAAN 8-mers
ATAATAAT,0.273 % of ANNNNAAN 8-mers,0.353 % of ANNNNAAN 8-mers,0.11 % of ANNNNAAN 8-mers,0.143 % of ANNNNAAN 8-mers
ATTGTAAA,0.116 % of ANNNNAAN 8-mers,0.106 % of ANNNNAAN 8-mers,0.144 % of ANNNNAAN 8-mers,0.0925 % of ANNNNAAN 8-mers
AACGTAAT,0.077 % of ANNNNAAN 8-mers,0.0823 % of ANNNNAAN 8-mers,0.0546 % of ANNNNAAN 8-mers,0.071 % of ANNNNAAN 8-mers
AAAGAAAC,0.0355 % of ANNNNAAN 8-mers,0.0339 % of ANNNNAAN 8-mers,0.0433 % of ANNNNAAN 8-mers,0.0371 % of ANNNNAAN 8-mers
AAAAGAAG,0.0629 % of ANNNNAAN 8-mers,0.076 % of ANNNNAAN 8-mers,0.0679 % of ANNNNAAN 8-mers,0.071 % of ANNNNAAN 8-mers
ACCCGAAA,0.0172 % of ANNNNAAN 8-mers,0.019 % of ANNNNAAN 8-mers,0.0168 % of ANNNNAAN 8-mers,0.014 % of ANNNNAAN 8-mers
AAGGGAAT,0.115 % of ANNNNAAN 8-mers,0.121 % of ANNNNAAN 8-mers,0.0765 % of ANNNNAAN 8-mers,0.0908 % of ANNNNAAN 8-mers
ATACCAAA,0.0397 % of ANNNNAAN 8-mers,0.0541 % of ANNNNAAN 8-mers,0.041 % of ANNNNAAN 8-mers,0.038 % of ANNNNAAN 8-mers
ACAGTAAC,0.0149 % of ANNNNAAN 8-mers,0.0242 % of ANNNNAAN 8-mers,0.0148 % of ANNNNAAN 8-mers,0.0149 % of ANNNNAAN 8-mers
ACAATAAT,0.0778 % of ANNNNAAN 8-mers,0.0978 % of ANNNNAAN 8-mers,0.0515 % of ANNNNAAN 8-mers,0.0528 % of ANNNNAAN 8-mers
AGGTAAAT,0.379 % of ANNNNAAN 8-mers,0.269 % of ANNNNAAN 8-mers,0.55 % of ANNNNAAN 8-mers,0.391 % of ANNNNAAN 8-mers
AAGTCAAT,0.0667 % of ANNNNAAN 8-mers,0.0731 % of ANNNNAAN 8-mers,0.0535 % of ANNNNAAN 8-mers,0.0677 % of ANNNNAAN 8-mers
ATTGCAAG,0.0271 % of ANNNNAAN 8-mers,0.0397 % of ANNNNAAN 8-mers,0.0336 % of ANNNNAAN 8-mers,0.0363 % of ANNNNAAN 8-mers
AGCCTAAG,0.0183 % of ANNNNAAN 8-mers,0.0207 % of ANNNNAAN 8-mers,0.0219 % of ANNNNAAN 8-mers,0.0149 % of ANNNNAAN 8-mers
AAGTTAAC,0.0347 % of ANNNNAAN 8-mers,0.038 % of ANNNNAAN 8-mers,0.0355 % of ANNNNAAN 8-mers,0.0355 % of ANNNNAAN 8-mers
ACCCAAAA,0.0214 % of ANNNNAAN 8-mers,0.015 % of ANNNNAAN 8-mers,0.0246 % of ANNNNAAN 8-mers,0.0206 % of ANNNNAAN 8-mers
ACCTAAAG,0.0145 % of ANNNNAAN 8-mers,0.0173 % of ANNNNAAN 8-mers,0.0219 % of ANNNNAAN 8-mers,0.0223 % of ANNNNAAN 8-mers
ATCTGAAT,0.201 % of ANNNNAAN 8-mers,0.232 % of ANNNNAAN 8-mers,0.102 % of ANNNNAAN 8-mers,0.126 % of ANNNNAAN 8-mers
AGTTGAAT,0.0927 % of ANNNNAAN 8-mers,0.119 % of ANNNNAAN 8-mers,0.0667 % of ANNNNAAN 8-mers,0.0834 % of ANNNNAAN 8-mers
AATCAAAT,0.295 % of ANNNNAAN 8-mers,0.212 % of ANNNNAAN 8-mers,0.419 % of ANNNNAAN 8-mers,0.301 % of ANNNNAAN 8-mers
AGTGAAAA,0.0698 % of ANNNNAAN 8-mers,0.0685 % of ANNNNAAN 8-mers,0.0956 % of ANNNNAAN 8-mers,0.0685 % of ANNNNAAN 8-mers
ATTCTAAC,0.0503 % of ANNNNAAN 8-mers,0.0495 % of ANNNNAAN 8-mers,0.0328 % of ANNNNAAN 8-mers,0.0322 % of ANNNNAAN 8-mers
ATCAAAAT,0.095 % of ANNNNAAN 8-mers,0.0932 % of ANNNNAAN 8-mers,0.106 % of ANNNNAAN 8-mers,0.0743 % of ANNNNAAN 8-mers
AATCAAAC,0.0526 % of ANNNNAAN 8-mers,0.057 % of ANNNNAAN 8-mers,0.0765 % of ANNNNAAN 8-mers,0.0405 % of ANNNNAAN 8-mers
AGAAGAAC,0.0191 % of ANNNNAAN 8-mers,0.0288 % of ANNNNAAN 8-mers,0.0176 % of ANNNNAAN 8-mers,0.0256 % of ANNNNAAN 8-mers
AGGTAAAG,0.0801 % of ANNNNAAN 8-mers,0.0708 % of ANNNNAAN 8-mers,0.116 % of ANNNNAAN 8-mers,0.071 % of ANNNNAAN 8-mers

# Reference: paper PMC10812921, “Transcriptional Coactivator BOB1 (OBF1, OCA-B) Modulates the Specificity of DNA Recognition by the POU-Domain Factors OCT1 and OCT2 in a Monomeric Configuration”
